Some test systems named below: DU-145 prostate; K-562 leukemia; MALME-3M melanoma; MDA-MB-231 breast; RXF 393 renal; SF-268 CNS; SF-295 CNS; SF-539 CNS; UACC-257 melanoma; M14 melanoma.
What all share (experiment): NCI-60 one-dose screen, 48 h (100 = growth as untreated, 0 = no growth, -100 = all killed)
Common to all, as to conditions: 10 µM unless noted

Compounds without any hit were thinned out: in the full panel of roughly 83,000, 20% have a hit.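 48-hour exposure, single concentration, 96-well plates; percent growth endpoint where 0 means no net growth. Active: below 10.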 Values without a mark were called inactive. The source made the active and inactive calls.

On to `CN1CCN(c2ccc(NC3=C(Cl)C(=O)c4ncccc4C3=O)cc2C(F)(F)F)CC1`, for which the growth in the assay with DU-145 prostate is 96.6%; with K-562 leukemia, 3.72% (active); with MALME-3M melanoma it was -92.1% (active); in the assay on MDA-MB-231 breast, 4.49% (active); in the assay on RXF 393 renal it was -71.4% (active); with SF-268 CNS it was 87.7%. Further, the growth is 106% with SF-295 CNS, 104% in the assay with SF-539 CNS, -56.8% (active) in the assay with UACC-257 melanoma and 39.8% in the assay with M14 melanoma.

`Nc1nc(Nc2ccccc2SSc2ccccc2Nc2nc(N)nc(-c3cccs3)n2)nc(-c2ccsc2)n1`: the growth with DU-145 prostate is 95.1%; with K-562 leukemia, 80.9%; with MALME-3M melanoma, 106%; in the assay on MDA-MB-231 breast it was 75.8%; with RXF 393 renal, 109%; with SF-268 CNS, 79.6%. Moreover, the growth is -53.4% (active) in the assay with SF-295 CNS, 105% in the assay with SF-539 CNS, 101% in the assay on UACC-257 melanoma and 96.5% in the assay on M14 melanoma.

Turning to `Cc1ccc(S(=O)(=O)Nn2c3c(cc(-c4nc5ccccc5s4)c2=O)CCCCCC3)cc1`, the growth in the assay with DU-145 prostate was 105%; in the assay with K-562 leukemia, 98.4%; in the assay with MALME-3M melanoma it was 88.3%; with MDA-MB-231 breast it was 93.2%; with RXF 393 renal it was 101%; in the assay on SF-268 CNS, 96%. The growth was 97.2% in the assay with SF-295 CNS, 100% in the assay on SF-539 CNS, 97.3% in the assay on UACC-257 melanoma and 99% with M14 melanoma.

Take `CC1(C)CC[C@]23CC[C@]4(C)[C@H](CC[C@@H]5[C@@]6(C)CCCNC(C)(C)[C@@H]6CC[C@]54C)[C@H]2[C@H]1OC3`: the growth was -8.9% (active) with DU-145 prostate; -39.7% (active) in the assay on K-562 leukemia; -63.4% (active) with MALME-3M melanoma; -62.8% (active) with MDA-MB-231 breast; -65.3% (active) in the assay on RXF 393 renal; 38.2% in the assay with SF-268 CNS. The growth with SF-295 CNS is -65% (active); with SF-539 CNS it was 38.7%; with UACC-257 melanoma it was 45.1%; with M14 melanoma, -77.2% (active).

Regarding `O=C(/C=C/c1ccc(F)cc1)c1ccc(NC(=O)N2CCN(c3cc4c(cc3F)c(=O)c(C(=O)O)cn4C3CC3)CC2)cc1`, the growth was 103% with DU-145 prostate; 91.2% with K-562 leukemia; 91.3% with MALME-3M melanoma; 89.7% with MDA-MB-231 breast; 98.3% in the assay with RXF 393 renal; 89.9% in the assay with SF-268 CNS. Also, the growth was 98.7% in the assay on SF-295 CNS, 94.1% in the assay on SF-539 CNS, 97.2% with UACC-257 melanoma and 97.8% in the assay with M14 melanoma.

In the case of `CCN(Cc1ccccc1)c1ccc(C=O)cc1`, the growth was 110% in the assay on DU-145 prostate; 93.3% in the assay with K-562 leukemia; 117% in the assay on MALME-3M melanoma; 96.5% in the assay with MDA-MB-231 breast; 88.6% with RXF 393 renal; 106% with SF-268 CNS. Besides, the growth was 114% in the assay on SF-295 CNS, 87.7% in the assay with SF-539 CNS, 106% in the assay on UACC-257 melanoma and 102% in the assay on M14 melanoma.

Take `Cc1ccc(CNc2c3ccccc3nc3cc(NC(=O)CCN4CCCC4)ccc23)cc1`: the growth in the assay with DU-145 prostate was -67.9% (active); with K-562 leukemia it was -30.3% (active); in the assay with MALME-3M melanoma it was -94% (active); in the assay with MDA-MB-231 breast, -7.47% (active); with RXF 393 renal, 1.55% (active); in the assay with SF-268 CNS it was 15.1%. Besides, the growth with SF-295 CNS is 36.7%; in the assay on SF-539 CNS it was 16.7%; in the assay on UACC-257 melanoma, 24.1%; in the assay on M14 melanoma it was -88% (active).

Take `CC(=O)O[C@H]1Cc2c([nH]c3ccccc23)[C@@H](c2ccc(Cl)cc2)N1C(=O)CCNC(C)(C)C`: the growth in the assay on DU-145 prostate is 65.2%; in the assay with K-562 leukemia it was 8.71% (active); in the assay with MALME-3M melanoma, -37.8% (active); in the assay on MDA-MB-231 breast, -26% (active); in the assay with RXF 393 renal it was 39.6%; with SF-268 CNS, 61.3%. The growth is 68.3% in the assay on SF-295 CNS, 40.1% in the assay with SF-539 CNS, 65.1% in the assay on UACC-257 melanoma and -0.737% (active) with M14 melanoma.

Turning to `Cc1c(C(=O)NCCC(=O)NO)sc2ncnc(Nc3ccc(F)c(Cl)c3)c12`, the growth with DU-145 prostate is 111%; in the assay with K-562 leukemia, 113%; with MALME-3M melanoma, 113%; in the assay on MDA-MB-231 breast, 103%; with RXF 393 renal it was 102%; with SF-268 CNS, 96.5%. Moreover, the growth was 96.1% in the assay on SF-295 CNS, 98% in the assay with SF-539 CNS, 99.7% with UACC-257 melanoma and 105% in the assay with M14 melanoma.

With `COc1cccc(-c2nc3occn3c2-c2ccnc(NCCNS(=O)(=O)c3ccc(C(F)(F)F)cc3)n2)c1`, the growth in the assay on DU-145 prostate is 96.4%; in the assay on K-562 leukemia it was 71.6%; with MALME-3M melanoma, 107%; with MDA-MB-231 breast, 87.2%; in the assay with RXF 393 renal, 90.8%; in the assay with SF-268 CNS, 88.2%. The growth with SF-295 CNS is 99.1%; in the assay on SF-539 CNS, 104%; with UACC-257 melanoma it was 121%; in the assay on M14 melanoma, 102%.

For the compound `C=C(C)[C@@H]1CC[C@]2(C(=O)N3CCN(C)CC3)CC[C@]3(C)[C@H](CC[C@@H]4[C@@]5(C)CC[C@H](OCCC#N)C(C)(C)[C@@H]5CC[C@]43C)[C@@H]12`, the growth is 92.5% in the assay on DU-145 prostate; 16.2% in the assay with K-562 leukemia; 118% with MALME-3M melanoma; 65.8% with MDA-MB-231 breast; 47.4% in the assay on RXF 393 renal; 90.5% with SF-268 CNS. The growth in the assay with SF-295 CNS was 115%; with SF-539 CNS, 102%; with UACC-257 melanoma, 107%; with M14 melanoma, 107%.

For `COC(=O)/C=C1\S/C(=N\NC(=O)c2cc3ccc2/C=C\c2ccc(cc2)/C=C\3)N(Cc2ccccc2)C1=O`, the growth in the assay on DU-145 prostate is 83.2%; in the assay with K-562 leukemia it was 18.9%; in the assay with MALME-3M melanoma, 88.4%; with MDA-MB-231 breast it was 56.8%; in the assay with RXF 393 renal it was 15.6%; in the assay with SF-268 CNS it was 85%. Moreover, the growth with SF-295 CNS is 89.4%; in the assay on SF-539 CNS it was 43.3%; with UACC-257 melanoma it was 81%; in the assay with M14 melanoma it was 63.4%.

On to `CCCOC(=O)N[C@H]1CCc2cc(OC)c(OC)c(OC)c2-c2ccc(SC)c(=O)cc21`, for which the growth is -18.3% (active) in the assay on DU-145 prostate; 7.7% (active) with K-562 leukemia; 35.4% in the assay on MALME-3M melanoma; -8.18% (active) with MDA-MB-231 breast; 19.5% in the assay on RXF 393 renal; 22.6% in the assay with SF-268 CNS. The growth is 17.3% in the assay on SF-295 CNS, -21.5% (active) with SF-539 CNS, 71.8% in the assay with UACC-257 melanoma and 6.23% (active) in the assay with M14 melanoma.

The values above are taken from PubChem BioAssay (NCI).
